Screening data from PubChem.
An excerpt weighted towards active compounds, which were near 18% of everything screened.
LDHA inh = blocks human lactate dehydrogenase A. purified LDHA, NADH/diaphorase-resazurin fluorescence; active compounds read low. activity change, % (values are at about 110 or 230 µM). 480,000 compounds, 0.15% hits. AID 1347041; in the data active means activity change below about -30%; inconclusive means mostly about -25% to -30%;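 further: plate controls were DMSO wells for no effect and wells without enzyme for full effect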
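Remaining NADH was detected by diaphorase (0.133 mg/mL) converting 37 µM resazurin to fluorescent resorufin, read at 0 and 20 minutes. The preceding 5-minute room-temperature reaction used 2 nM LDHA, 0.2 mM sodium pyruvate and 0.06 mM NADH at pH 7.4.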
IL-1B inflam inh = blocks inflammasome-driven IL-1 beta release; THP-1 LPS/ATP IL-1B secretion, AlphaLISA, 16 h; active compounds read low; activity change, % at 57.5 µM; 360,000 compounds, 4.7% hits; in the data active means activity change below about -50%; inconclusive means mostly about -30% to -49%
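THP-1 cells pretreated 1 hr with compounds (up to 57.5 uM final), then stimulated with LPS (250 ng/mL final) plus ATP (1.25 mM final); secreted IL-1B measured by AlphaLISA after 16 hr, decreased signal indicating inhibition.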
Gal4-VP16 FLuc = Gal4-VP16 reporter inhibition counter-screen; Drosophila S2 Gal4-VP16 UAS-luciferase, luminescence, 20 h; Potency, µM (doses to about 53.6 µM), without a hit: at the highest dose activity, negative = inhibition, usual class: inhibitors; 310,000 compounds, 3.5% hits;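 further: Gal4-VP16 expression switched on by copper sulfate through the metallothionein promoter; potency means the concentration at half of the fitted maximal effect; nearly all actives have a fitted effect of over 50% in size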
DT40 TDP1 CPT = DT40-hTDP1 cell growth loss with CPT | chicken DT40 Tdp1-/-;hTDP1 cells + 20 nM CPT, ATP luminescence, 48 h | Potency, µM (series often up to 46.2 µM), for inactives: at the highest dose activity change, negative = growth inhibition, most hits filed as inhibitors | 420,000 compounds, 12% hits; further: potency means the concentration at half of the fitted maximal effect; nearly all actives have a fitted effect of over 55% in size
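Cell growth measured by CellTiter-Glo luminescence after a minimum 48 h, 37 C compound exposure with 20 nM CPT in Tdp1-knockout DT40 cells stably expressing hTDP1, seeded 400/well; qHTS titration format.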
RORgamma inh = inhibitors of mouse ROR gamma transcriptional activity; Drosophila S2 Gal4-RORgamma UAS-luciferase reporter, 20 h; Potency, µM (series often up to 53.6 µM), without a hit: at the highest dose activity change, negative = inhibition, most hits filed as inhibitors; P51450; 310,000 compounds, 5.4% hits; AID 2551; further: potency means the concentration at half of the fitted maximal effect; nearly all actives have a fitted effect of over 60% in size
Target sequence (P51450 whole entry, looked up, the tested form may be a part): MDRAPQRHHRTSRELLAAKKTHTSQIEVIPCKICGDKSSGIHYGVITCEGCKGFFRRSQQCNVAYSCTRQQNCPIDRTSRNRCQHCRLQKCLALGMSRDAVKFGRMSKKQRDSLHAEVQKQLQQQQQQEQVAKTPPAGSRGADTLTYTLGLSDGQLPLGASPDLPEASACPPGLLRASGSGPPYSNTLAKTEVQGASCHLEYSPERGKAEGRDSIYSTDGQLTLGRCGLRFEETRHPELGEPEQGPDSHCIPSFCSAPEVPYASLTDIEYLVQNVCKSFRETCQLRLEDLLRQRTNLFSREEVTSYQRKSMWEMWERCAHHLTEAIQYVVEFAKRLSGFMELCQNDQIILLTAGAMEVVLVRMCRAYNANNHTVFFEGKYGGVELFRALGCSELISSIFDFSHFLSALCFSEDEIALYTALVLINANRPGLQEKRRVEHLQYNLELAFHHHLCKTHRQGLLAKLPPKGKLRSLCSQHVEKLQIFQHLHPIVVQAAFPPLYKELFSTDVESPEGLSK
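Stable Schneider cell line, Gal4 DNA-binding domain fused to ROR gamma, UAS-luciferase. Cmpd 1 hr RT → CuSO4 700 uM final → 20 hr RT → luciferase reagent 10 min → luminescence.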
TDP1 cell noCPT = qHTS for Inhibitors of human tyrosyl-DNA phosphodiesterase 1 (TDP1): qHTS in cells in absence of CPT. DT40 Tdp1-/- hTDP1 cells, no CPT, ATP luminescence, 48 h. Potency, µM (highest dose often 46.2 µM), for the others: top-dose activity change, negative = growth inhibition, most hits filed as inhibitors. 420,000 compounds, 15% hits; further: potency means the concentration at half of the fitted maximal effect; nearly all actives have a fitted effect of over 55% in size
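Growth kinetics read by CellTiter-Glo luminescence after ≥48 hr at 37 °C. Cells: DT40 Tdp1-/- stably carrying human TDP1, 400 per well, compound exposure in the absence of CPT (DMSO vehicle).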
The depositor's hits bear a star; ? = inconclusive; · = no result given. Unless noted, the call rests on the fitted dose curve; in most records, active means well fitted curve in the direction sought with a large enough effect; inconclusive means small, poorly fitted or top-dose-only effect, or another doubt; inactive means no such curve, though single readings can be large; an effect the other way counts as inactive or inconclusive. Unless noted, on the % scale 0 is the no-effect control and ±100 the full control effect.

SMILES	LDHA inh	IL-1B inflam inh	Gal4-VP16 FLuc	DT40 TDP1 CPT	RORgamma inh	TDP1 cell noCPT
COc1ccc(CCNC(=O)C2CCCN(c3nc4c(C)cc(C)cc4s3)C2)cc1OC (stereo not drawn)	-13.3	·	·	20.6µM*	·	13µM*
COc1ccc(S(=O)(=O)N2CCN(C(=O)c3cccc(S(=O)(=O)N4CCCC4)c3)CC2)cc1	-2.5	-8.3	·	-8.5%	·	?
CCOC(=O)c1c(NC(=O)CN2C(=O)NC3(CCCCC3)C2=O)sc(C)c1-c1ccc(C)cc1	-3.6	-2.2	-29.1%	18.4µM*	?	20.6µM*
Cc1ccc(Cc2c(-c3ccccc3)nc3c(C)cc(Br)cn23)cc1	-1.4	27.8	·	?	·	10.3µM*
COc1ccc(Cl)cc1C(=O)CSc1nnnn1C1CCCC1	6.4	?	2.0%	16.4µM*	19.3%	18.4µM*
COc1cc(CN2CC(=O)N(c3ccccc3Cl)C2=S)cc(OC)c1OC	-10.1	-13.9	?	18.4µM*	24.1%	?
CC(C)c1ccc(C(=O)NN)cc1	-3.6	·	·	·	·	·
COc1ccc2cc(Br)ccc2c1CC(=O)NC1CC(C)(C)NC(C)(C)C1	-1.3	-65.7*	-2.1%	?	4.4%	23.1µM*
COc1cccc(-c2noc(COc3ccc4ccc(=O)oc4c3)n2)c1	6.1	·	·	·	·	·
CCOC(=O)N1CCc2c(sc(NCc3cc(OC)c(OC)cc3OC)c2C(=O)Nc2ccc(OCC)cc2)C1	11.8	·	·	?	·	?
O=S1(=O)c2c(F)cccc2OC(COCc2ccccc2)CN1C1CCCC1 (stereo not drawn)	-0.7	-5.7	·	?	·	20.6µM*
COc1ccc(-c2cc(=O)c3c(O)c(OC)c(OC)c(OC)c3o2)cc1	12.1	25.8	8.4%	?	-19.8%	?
CCN(Cc1cccs1)C(=O)c1[nH]c2c(c1C)C(=O)CCC2	2.8	·	·	·	·	·
Cn1c(=O)[nH]c(=O)c2c1nc(NCc1ccccc1Cl)n2CCCc1ccccc1	0.6	·	·	·	·	·
Cc1cc(OCCCn2ccnc2)cc(C)c1Cl	-2.3	1.5	-5.2%	-28.7%	?	?
COc1ccccc1-c1c(C)oc2cc(OCC#N)ccc2c1=O	-11.3	·	·	·	·	·
CCOC(=O)CN(C(=O)COc1nc(-c2ccccc2)cc(C)c1C#N)c1ccccc1	-3.9	20.0	-0.4%	-68.0%	-2.7%	?
O=C(c1cc(-c2ccccc2Cl)nc2ccccc12)N1CCCC1	-2.0	·	·	·	·	·
CC1CCC(C(C)C)C(OC(=O)CSc2ccccc2C(=O)O)C1 (stereo not drawn)	12.9	·	·	·	·	·
COc1ccc(CC(=O)NCC(c2ccc(N(C)C)cc2)N2CCOCC2)cc1OC (stereo not drawn)	-1.1	·	·	?	·	?
Cc1ccc(/C=C/c2ccc3cc(C)ccc3n2)cc1	3.0	·	·	·	·	·
O=C1CCc2ccccc2N1Cc1ccccc1	-4.8	23.6	-10.3%	17.8%	-0.3%	-7.2%
O=S(=O)(c1ccc(OCC(O)CN2CCC(Cc3ccccc3)CC2)cc1)N1CCOCC1 (stereo not drawn)	-15.8	-15.3	2.0%	-23.5%	35.2%	-7.0%
CCCCNC(=O)C[C@@H]1C[C@@]2(C(=O)OCC)CCCC=C2N(Cc2ccc(Cl)cc2Cl)C1=O	1.3	?	·	20.6µM*	·	-92.2%
CC(Cc1ccc(Cl)cc1)NC(=O)c1ccc[n+]([O-])c1 (stereo not drawn)	-8.8	·	·	·	·	·
SMILES	LDHA inh	IL-1B inflam inh	Gal4-VP16 FLuc	DT40 TDP1 CPT	RORgamma inh	TDP1 cell noCPT
Nc1nc(NCCCN2CCOCC2)nc(Nc2cccc(Cl)c2)c1[N+](=O)[O-]	7.7	-91.6*	-21.3%	?	-5.8%	?
Cc1cc(C)c(S(=O)(=O)Nc2ccc3oc(C)c(C(=O)OC(C)C)c3c2)cc1C	1.8	·	·	?	·	13µM*
CNC(=O)CN(C)S(=O)(=O)N1CCCC(C)C1 (stereo not drawn)	10.2	·	·	·	·	·
Cn1c(=O)c2c(nc(NCC3CCCO3)n2Cc2cccc(Br)c2)n(C)c1=O (stereo not drawn)	-2.0	0.0	0.1%	?	6.4%	14.6µM*
CCc1ccccc1NC(=O)Cn1cccc1C1=NC(c2ccccc2)CO1 (stereo not drawn)	-8.1	10.1	?	-1.2%	2.6%	-3.2%
Cc1cc(C)cc(C(=O)NCC(c2ccccc2)c2c[nH]c3ccccc23)c1 (stereo not drawn)	-2.8	·	·	·	·	·
CCN(CC)CCN(CC)c1ccc(/C=C/c2ccnc3ccccc23)cc1	4.8	·	·	-90.9%	·	4.47µM*
CCOc1ccc(NCc2nnc(SCc3ccc(Cl)cc3)n2-c2ccccc2)cc1	-3.3	?	?	?	36.1%	29.1µM*
O=C(CN1CCN(Cc2ccc3c(c2)OCO3)CC1)Nc1ccc2c(c1)OCO2	-0.5	-10.0	-5.4%	-17.9%	5.8%	-3.2%
NC(=O)c1cccc(CNC(=O)C2CCCC2)c1	-21.5	·	·	·	·	·
COC(=O)c1ccc2nc(-c3ccc(OC)c(OC)c3)c(Cc3ccc(C)cc3)n2c1	-2.9	-5.5	·	?	·	20.6µM*
CC(=O)C(=Cc1ccc(Cl)cc1)C(=O)c1ccccc1	-4.5	-107.9*	·	18.4µM*	·	18.4µM*
COc1cccc(CNC(=O)CCCn2nc(C)c3c(C)n(-c4ccccc4)nc3c2=O)c1	0.1	-23.6	-5.6%	?	14.5%	4.4%
COc1ccccc1CSc1nc2n(n1)C(c1ccccc1)C(C(=O)Nc1ccc(C)cc1)=C(C)N2 (stereo not drawn)	-10.9	·	·	16.4µM*	·	23.1µM*
CCOC(=O)c1c(C)sc2c1OC(N)=C(C#N)C21C(=O)N(C)c2ccccc21 (stereo not drawn)	17.0	·	·	·	·	·
O=C(CSc1ccc(F)c(F)c1)Nc1ccc2c(c1)OCCCO2	0.6	·	·	·	·	·
COCC(=O)N1CCC2(CC1)OCCN2S(=O)(=O)c1c(C)cc(C)cc1C	-10.2	·	·	·	·	·
CCc1nc2ccc(C(=O)Nc3cccc(NS(C)(=O)=O)c3)cn2c1N(C=O)CCC(C)C	0.2	-23.0	·	?	·	?
C#Cc1ccc([C@H]2C=C(C(=O)N3CCN(Cc4ccccc4)CC3)O[C@@H](OCc3ccc(CO)cc3)C2)cc1	-7.8	-23.3	-10.6%	16.4µM*	10.5%	18.4µM*
Cc1sc(NC(=O)c2ccc(F)cc2)c(CN2CCCCCC2)c1C	-3.0	-27.8	-3.9%	13µM*	0.7%	13µM*
O=C(CSc1nc2cc(Cl)ccc2s1)Nc1ccc(F)cc1	13.6	·	·	·	·	·
CCN1C(=O)[C@@H]2[C@@H](c3ccc(-c4ccc(F)cc4)c(OC)c3)N3CCCC[C@@]3(C(=O)OC)[C@@H]2C1=O	-1.2	-18.8	·	16.4µM*	·	16.4µM*
CCCCCCCCC(=O)N1CCN(c2cc3c(cc2F)c(=O)c(C(=O)O)cn3CC)CC1	0.6	28.9	-2.1%	-23.9%	17.9%	-15.0%
COc1ccc(C2CC(=O)Nc3c2c(C)nn3-c2ncccn2)cc1 (stereo not drawn)	-1.5	·	·	·	·	·
COc1ccc(N(C)C(=O)c2ccc3nc(-c4ccccc4)c(-c4ccccc4)nc3c2)cc1	-4.9	0.0	2.6%	?	11.0%	18.4µM*
Cc1ccc(C)c(CN2C(=O)CSc3ccc(C(=O)NCCc4ccc(Cl)cc4)cc32)c1	-2.6	·	·	8.2µM*	·	?
